Test [1] addresses Endonuclease 4 (Escherichia coli (strain K12)) (UniProt P0A6C1). The test is described as follows: Counterscreen for APE1 Inhibitors: qHTS Validation Assay for Inhibitors of Endonuclease IV (AID 1708). Note: % is set by controls: 0 for no effect and ±100 for the full control effect. In a few lines:
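The reaction buffer contained 50 mM Tris-HCl pH 7.5, 50 mM NaCl, 2 mM MgCl2, 1 mM DTT and 0.01% Tween-20. Incision of a 50 nM fluorophore/quencher THF substrate by 2 nM enzyme was measured kinetically.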
A general note: Counterscreens check selectivity or assay interference.

Test [2] in a line: qHTS for differential inhibitors of proliferation of Plasmodium falciparum line 7G8 (AID 1815).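 Note: potency is the fitted concentration of half-maximal effect; parasite growth measured after three days of incubation.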 In general terms: Quantitative high-throughput screening tests each substance at several concentrations.
Test [3] in a line: qHTS for differential inhibitors of proliferation of Plasmodium falciparum line 3D7 (AID 1876).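 Note: parasite growth measured after three days of culture; 0% = vehicle wells and -100% = reference inhibitor wells.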
Test [4] is described as follows: qHTS for differential inhibitors of proliferation of Plasmodium falciparum line Dd2 (AID 1882).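 Note: series mostly up to about 29 µM; compound exposure of 72 h on infected erythrocytes; plate controls were DMSO vehicle for no effect and 0.29 µM artemisinin for full effect; nearly all actives have a fitted effect of over 65% in size.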 The conditions noted are these: Potency: Plasmodium falciparum Dd2 proliferation inhibition. The method in brief:
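RBC culture, 0.3% parasitemia / 2.5% Hct final; cpd added by pin tool in DMSO; 72 h, 37 C, 5% CO2; lysis buffer + SYBR Green I, o/n RT dark; FI 485/535; norm. to artemisinin 0.29 uM and DMSO.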

A short description of test [5]: qHTS for differential inhibitors of proliferation of Plasmodium falciparum line W2 (AID 1883).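 Note: potency is the fitted concentration of half-maximal effect; parasites grown with compound for 72 h before lysis and staining.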 The note with it: Potency: Plasmodium falciparum W2 proliferation inhibition.
Test [6] deals with Ferritin light chain (Equus caballus) (UniProt P02791). The test is described as follows: qHTS Validation Assay for Identification of Novel General Anesthetics (AID 2323). Note: series mostly up to about 77 µM; % is set by controls: 0 for no effect and ±100 for the full control effect. The method in brief: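 Horse-spleen apoferritin (10 uM) in PBS with 50% saturated 1-aminoanthracene; compounds pin-transferred, 10 min at room temperature. Fluorescence read at 380/535 nm, normalized to free 1-AMA and 1-AMA/apoferritin values; four-parameter Hill fit.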
Chain of Ferritin light chain (Equus caballus) (P02791 2-175 limits assumed): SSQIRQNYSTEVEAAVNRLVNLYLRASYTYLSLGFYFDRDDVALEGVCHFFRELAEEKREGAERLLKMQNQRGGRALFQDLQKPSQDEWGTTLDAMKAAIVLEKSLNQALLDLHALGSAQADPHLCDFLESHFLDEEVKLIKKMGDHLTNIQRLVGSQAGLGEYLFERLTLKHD

Test [7] concerns the target ATP-dependent DNA helicase Q1 (Homo sapiens) (UniProt P46063). The test is described as follows: qHTS Validation Assay for Inhibitors of RecQ-Like Dna Helicase 1 (RECQ1) (AID 2353).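 Note: plate controls were DMSO vehicle for no effect and enzyme-free control for full effect.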 In a few lines: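 RECQ1T1 50 nM; forked duplex (20 bp + 30-nt ss tails) 200 nM, ATP 2 mM final; pH 8.0, 2 mM MgCl2, 2.5 ug/ml poly(dI-dC); 15 min compound preincubation; discontinuous kinetic read over 2 h at RT.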

For test [8], the target named is RecQ-like DNA helicase BLM (Homo sapiens) (UniProt P54132). The test is described as follows: qHTS Validation Assay for Inhibitors of Bloom's syndrome helicase (BLM) (AID 2364).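 Note: plate controls were DMSO vehicle for no effect and enzyme-free control for full effect.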 In a few lines: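 Forked 20-bp duplex substrate (200 nM, TAMRA/BHQ-2) plus 2 mM ATP added after 15 min compound preincubation with 50 nM enzyme, pH 8.0, poly(dI-dC) 2.5 ug/ml. Strand separation followed by fluorescence (525/598 nm) over 2 h, normalized to enzyme-free and DMSO controls.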
Chain of RecQ-like DNA helicase BLM (Homo sapiens) (P54132 whole entry, looked up): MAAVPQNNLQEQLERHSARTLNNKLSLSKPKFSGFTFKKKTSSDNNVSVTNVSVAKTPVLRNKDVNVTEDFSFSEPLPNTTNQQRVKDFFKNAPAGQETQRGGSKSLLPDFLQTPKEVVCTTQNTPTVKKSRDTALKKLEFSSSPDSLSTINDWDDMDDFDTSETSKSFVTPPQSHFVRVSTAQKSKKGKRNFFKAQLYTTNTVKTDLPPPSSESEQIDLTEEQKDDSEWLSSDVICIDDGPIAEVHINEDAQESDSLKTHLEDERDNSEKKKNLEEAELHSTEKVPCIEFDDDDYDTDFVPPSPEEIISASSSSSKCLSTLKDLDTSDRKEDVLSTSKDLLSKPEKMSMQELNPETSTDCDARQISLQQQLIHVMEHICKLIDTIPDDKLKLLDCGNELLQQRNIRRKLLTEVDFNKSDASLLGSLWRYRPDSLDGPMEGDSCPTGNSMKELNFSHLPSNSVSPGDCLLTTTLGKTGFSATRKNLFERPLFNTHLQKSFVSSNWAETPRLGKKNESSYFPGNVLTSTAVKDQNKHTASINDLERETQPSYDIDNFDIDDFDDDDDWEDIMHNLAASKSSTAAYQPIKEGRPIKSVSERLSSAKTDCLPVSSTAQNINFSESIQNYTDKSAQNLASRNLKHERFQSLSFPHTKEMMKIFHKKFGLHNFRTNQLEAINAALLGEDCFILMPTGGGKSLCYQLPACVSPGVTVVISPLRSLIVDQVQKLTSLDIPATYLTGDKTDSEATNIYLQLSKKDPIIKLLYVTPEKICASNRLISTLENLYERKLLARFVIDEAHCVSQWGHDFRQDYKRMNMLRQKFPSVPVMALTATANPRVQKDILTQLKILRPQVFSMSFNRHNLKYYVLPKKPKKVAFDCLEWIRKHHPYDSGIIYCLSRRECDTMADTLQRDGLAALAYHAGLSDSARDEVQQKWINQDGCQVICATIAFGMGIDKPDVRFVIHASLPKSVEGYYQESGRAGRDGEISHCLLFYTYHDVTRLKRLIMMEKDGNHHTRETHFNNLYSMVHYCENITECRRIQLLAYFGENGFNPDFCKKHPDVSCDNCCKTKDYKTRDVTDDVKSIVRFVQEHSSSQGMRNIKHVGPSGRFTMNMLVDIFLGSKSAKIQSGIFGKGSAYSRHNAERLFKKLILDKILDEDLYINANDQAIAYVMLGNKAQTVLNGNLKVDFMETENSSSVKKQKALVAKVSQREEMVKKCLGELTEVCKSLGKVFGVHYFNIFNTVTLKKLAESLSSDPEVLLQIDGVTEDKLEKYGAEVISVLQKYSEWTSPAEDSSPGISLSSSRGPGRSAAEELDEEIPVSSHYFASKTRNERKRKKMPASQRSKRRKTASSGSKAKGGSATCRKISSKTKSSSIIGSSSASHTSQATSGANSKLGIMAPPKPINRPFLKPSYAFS

Test [9] can be described thus: Validation screen for inhibitors of Lassa infection (AID 463096; calls by dose curve; note: % is set by controls: 0 for no effect and ±100 for the full control effect).
Test [10] in a line: Validation screen for small molecules that induce DNA re-replication in MCF 10A normal breast cells (AID 463097). Note: 0% is about no effect; nearly all actives have a fitted effect of over 60% in size. The method in brief: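 MCF 10A cells exposed to compound 48 hr at 37 C, 5% CO2, then Hoechst-stained 40 min. Laser-scanning imaging of nuclear DNA content (405 nm ex, 500-530 nm em); re-replication scored as rise in nuclei with elevated fluorescence intensity.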
The target of test [11] is Transient receptor potential cation channel subfamily V member 1 (Homo sapiens) (UniProt Q8NER1). The test is described as follows: HTS Assay for Compounds that Act as Enhancers of the Vanilloid Receptor 1 (AID 488979). Note: 0% is about no effect. In a few lines:
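Calcium influx kinetics via Fluo-8 (480/520 nm) in TRPV1-expressing cells, 2000/well cultured overnight at 35.5C. Compound-alone read 3 min (agonist phase), followed by EC20 capsaicin challenge for 2 min (enhancer phase).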

The target of test [12] is Thyrotropin receptor (Homo sapiens) (UniProt P16473). The test is described as follows: qHTS Assay for Antagonists of the Thyroid Stimulating Hormone Receptor (AID 488980). Note: series mostly up to about 58 µM; 0% is about no effect. The method in brief: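 TSHR-transfected HEK293 cells (2000/well) in HEPES-buffered HBSS with 70 uM RO 20-1724 were stimulated with 4 nM TSH (EC80, final) in the presence of compound. cAMP was measured by HTRF competition after lysis and 30 min at RT.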

Test [13] concerns the target Thyrotropin-releasing hormone receptor (Homo sapiens) (UniProt P34981). The test is described as follows: qHTS for Small Molecule Agonists and Allosteric Enhancers of Human TRH Receptor: Validation Screen for Agonists (AID 493127;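 active = calcium activation more than 3 SD above the typical response in the agonist read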;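 note: intracellular calcium rise by fluo-8 fluorescence before TRH EC20 addition; 0% is about no effect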). The note with it: TRH receptor agonist cell assay; at 2 µM; active compounds read high. The method in brief:
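Kinetic fluorescence assay of agonist-induced calcium release: overnight-plated TRHR cells, room-temperature fluo-8 loading, baseline then compound addition with per-second reads.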

Test [14] deals with Galactokinase (Homo sapiens) (UniProt P51570). The test is described as follows: qHTS Validation Assay for Inhibitors of Human Galactokinase (GALK) (AID 493189). Note: 0% is about no effect. In a few lines:
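GALK (5 nM) with 35 uM ATP and 100 uM galactose in HEPES pH 8.0 with MgCl2, NaCl, DTT and BSA. Reaction ran 1 h at room temperature. Residual ATP read by Kinase-Glo Plus luminescence.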

Test [15] is described as follows: Validation screen for small molecules that induce DNA re-replication in SW480 colon adenocarcinoma cells (AID 504364). Note: 0% is about no effect. The method in brief: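 Hoechst-stained SW480 nuclei, imaged at 405 nm excitation after 48 hr compound exposure, were counted for elevated DNA content as the re-replication signal.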
Test [16] deals with Voltage-gated inwardly rectifying potassium channel KCNH2 (Homo sapiens) (UniProt Q12809). The test is described as follows: qHTS Assay for Small Molecule Inhibitors of the Human hERG Channel Activity (AID 588834).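 Note: top concentration of the series differs between compounds; % is set by controls: 0 for no effect and ±100 for the full control effect; lower thallium flux fluorescence means stronger hERG block; nearly all actives have a fitted effect of over 50% in size.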 The method in brief: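 Thallium serves as surrogate for K+ influx through BacMam-delivered hERG in U2OS cells. Compounds are added for about 10 minutes after dye loading; stimulation buffer then starts flux, monitored kinetically on FDSS.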
Chain of Voltage-gated inwardly rectifying potassium channel KCNH2 (Homo sapiens) (Q12809 whole entry, looked up): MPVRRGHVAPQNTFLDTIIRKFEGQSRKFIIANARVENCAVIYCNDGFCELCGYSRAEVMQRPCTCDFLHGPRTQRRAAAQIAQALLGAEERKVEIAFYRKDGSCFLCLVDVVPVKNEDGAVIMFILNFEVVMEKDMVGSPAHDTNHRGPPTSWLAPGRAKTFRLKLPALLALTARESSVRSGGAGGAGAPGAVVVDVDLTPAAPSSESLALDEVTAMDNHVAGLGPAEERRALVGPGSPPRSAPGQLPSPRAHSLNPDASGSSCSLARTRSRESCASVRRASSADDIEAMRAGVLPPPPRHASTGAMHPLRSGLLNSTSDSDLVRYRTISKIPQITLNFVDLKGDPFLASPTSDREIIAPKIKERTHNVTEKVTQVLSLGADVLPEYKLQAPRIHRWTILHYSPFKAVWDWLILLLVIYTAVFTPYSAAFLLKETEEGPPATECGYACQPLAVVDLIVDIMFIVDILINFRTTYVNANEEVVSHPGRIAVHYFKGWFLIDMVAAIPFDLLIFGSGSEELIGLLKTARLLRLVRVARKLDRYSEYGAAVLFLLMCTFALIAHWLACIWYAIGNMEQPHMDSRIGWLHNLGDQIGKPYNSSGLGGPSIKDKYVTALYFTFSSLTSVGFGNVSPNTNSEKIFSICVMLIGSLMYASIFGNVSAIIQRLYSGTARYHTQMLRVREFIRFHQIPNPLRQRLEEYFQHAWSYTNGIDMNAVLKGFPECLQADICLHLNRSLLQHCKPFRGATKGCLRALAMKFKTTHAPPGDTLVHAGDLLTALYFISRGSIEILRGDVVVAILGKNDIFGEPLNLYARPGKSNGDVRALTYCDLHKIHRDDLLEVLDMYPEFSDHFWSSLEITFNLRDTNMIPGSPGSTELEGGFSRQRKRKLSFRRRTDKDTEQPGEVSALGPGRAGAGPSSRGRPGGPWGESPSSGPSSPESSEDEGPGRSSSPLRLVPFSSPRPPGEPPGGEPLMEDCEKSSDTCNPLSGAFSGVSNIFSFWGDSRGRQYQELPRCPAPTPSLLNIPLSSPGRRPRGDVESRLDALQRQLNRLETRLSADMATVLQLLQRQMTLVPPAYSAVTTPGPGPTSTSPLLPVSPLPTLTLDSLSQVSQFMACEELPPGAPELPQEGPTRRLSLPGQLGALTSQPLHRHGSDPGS

The next test addresses Furin (Homo sapiens) (UniProt P09958). The test is described as follows: Furin counterscreen qHTS for Zika virus inhibitors (AID 1347149). Note: potency is the fitted concentration of half-maximal effect; nearly all actives have a fitted effect of over 70% in size. The method in brief: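 Counterscreen measures cleavage of 2 microM BOC-RVRR-AMC, below its ~15 microM Km, by 5 nM full-length human furin at pH 7.0 after a 15-min compound preincubation. Inhibition derives from the 15-min fluorescence increase at 37C.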

The subject of test [17] is Zika virus NS2B-NS3 protease (linked construct). The test is described as follows: Confirmatory screen NINDS AMC qHTS for Zika virus inhibitors (AID 1347152). Note: potency is the fitted concentration of half-maximal effect; nearly all actives have a fitted effect of over 70% in size. In a few lines:
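Linked NS2B-NS3 protease, 1 nM, in 10 mM Tris-HCl pH 8.0, 0.01% Tween 20; compounds preincubated 15 min at room temperature. Nle-KRR-AMC 10 microM (Km 18.3 µM); 15-min fluorescence change (340/450 nm) fitted to 4-parameter Hill.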

Test [18] deals with Zika virus NS2B-NS3 protease (unlinked complex). The test is described as follows: Confirmatory screen GU AMC qHTS for Zika virus inhibitors (AID 1347153).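 Note: enzyme at 25 nM with substrate at 10 µM below its Km of 18.3 µM; potency is the fitted concentration of half-maximal effect; nearly all actives have a fitted effect of over 70% in size.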 The method in brief: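 Noncovalent NS2B hydrophilic domain/NS3 protease complex (25 nM) in 10 mM Tris-HCl pH 8.0, 0.01% Tween 20 was preincubated 15 min at room temperature with compounds. Then 10 µM AMC substrate (Km 18.3 µM) was added; fluorescence was read over 15 min and fitted to a 4-parameter Hill equation.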

The subject of test [19] is Zika virus NS2B-NS3 protease. The test is described as follows: Primary screen GU AMC qHTS for Zika virus inhibitors (AID 1347154). Note: potency is the fitted concentration of half-maximal effect; nearly all actives have a fitted effect of over 70% in size. In a few lines:
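Fluorogenic AMC-substrate cleavage by noncovalent NS2B-NS3 protease complex (25 nM, pH 8.0 Tris buffer with Tween 20) followed for 15 minutes at room temperature (~20% conversion). Percent inhibition from ex340/em450 signal change, fitted by 4-parameter Hill equation.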

A short description of test [20]: Vero cells viability qHTS for Zika virus inhibitors (AID 1347167). Note: % is set by controls: 0 for no effect and ±100 for the full control effect. The method in brief: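 Luminescent ATP readout (CellTiter Glo) after 30 min at 37 degrees C gives viability; cells in DMEM + 4% FBS were treated 24 to 48 hours with compound, following overnight attachment.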
Test [21] in a line: Tertiary RLuc qRT-PCR qHTS assay for Zika virus inhibitors (AID 1347169). Note: top concentration of the series differs between compounds; % is set by controls: 0 for no effect and ±100 for the full control effect; nearly all actives have a fitted effect of over 55% in size. The method in brief: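 Vero cells (1,000/well) infected with recombinant ZIKV-RLuc (Cambodian) at MOI 1-2 after compound addition, 48-72 hrs at 37 degrees C. Live-cell Renilla luciferase substrate added; luminescence read after 1-1.5 hrs.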
A general note: Quantitative PCR measures a nucleic acid by following its amplification.

Test [22] in a line: Primary qHTS for small molecule stabilizers of the endoplasmic reticulum resident proteome: Secreted ER Calcium Modulated Protein (SERCaMP) assay (AID 1508630). Note: % is set by controls: 0 for no effect and ±100 for the full control effect. The method in brief: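 The SH-SY5Y reporter protocol was run at 3 concentrations up to 38.3 uM (primary) or 11 concentrations (follow-up): 16 h compound, 100 nM thapsigargin for 4 h, then extracellular luciferase luminescence.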

Values without a mark were called inactive. Records with an inconclusive call do not appear. The source made the active and inactive calls. Unless noted, calls come from the whole dose curve; as a rule, active = well fitted curve in the direction sought with a large enough effect; inconclusive = small, poorly fitted or top-dose-only effect, or another doubt; inactive = no such curve, though single readings can be large; an effect the other way counts as inactive or inconclusive.

Chain of Thyrotropin-releasing hormone receptor (Homo sapiens) (P34981 whole entry, looked up): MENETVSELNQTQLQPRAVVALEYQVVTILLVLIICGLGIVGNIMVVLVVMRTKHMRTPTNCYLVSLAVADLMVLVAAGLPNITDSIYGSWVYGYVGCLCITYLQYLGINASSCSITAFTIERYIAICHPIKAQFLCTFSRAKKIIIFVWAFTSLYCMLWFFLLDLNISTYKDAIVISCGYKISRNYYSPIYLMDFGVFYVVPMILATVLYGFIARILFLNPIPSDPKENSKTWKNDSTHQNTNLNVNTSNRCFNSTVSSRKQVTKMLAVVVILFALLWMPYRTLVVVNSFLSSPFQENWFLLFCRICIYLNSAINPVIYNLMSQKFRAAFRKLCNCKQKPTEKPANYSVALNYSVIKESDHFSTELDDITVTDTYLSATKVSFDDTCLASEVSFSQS
Chain of Galactokinase (Homo sapiens) (P51570 whole entry, looked up): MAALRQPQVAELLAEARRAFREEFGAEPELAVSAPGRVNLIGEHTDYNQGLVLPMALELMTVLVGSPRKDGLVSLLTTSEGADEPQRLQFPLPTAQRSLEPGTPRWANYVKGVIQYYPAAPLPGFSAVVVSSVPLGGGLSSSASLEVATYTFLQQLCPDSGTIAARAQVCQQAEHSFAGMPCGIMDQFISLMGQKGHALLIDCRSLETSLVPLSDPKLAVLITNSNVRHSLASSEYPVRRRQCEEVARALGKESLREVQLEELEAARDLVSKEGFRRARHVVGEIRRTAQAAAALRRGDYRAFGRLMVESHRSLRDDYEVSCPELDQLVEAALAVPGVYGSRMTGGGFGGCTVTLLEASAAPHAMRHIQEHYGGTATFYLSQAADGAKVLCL
Chain of Furin (Homo sapiens) (P09958 whole entry, looked up): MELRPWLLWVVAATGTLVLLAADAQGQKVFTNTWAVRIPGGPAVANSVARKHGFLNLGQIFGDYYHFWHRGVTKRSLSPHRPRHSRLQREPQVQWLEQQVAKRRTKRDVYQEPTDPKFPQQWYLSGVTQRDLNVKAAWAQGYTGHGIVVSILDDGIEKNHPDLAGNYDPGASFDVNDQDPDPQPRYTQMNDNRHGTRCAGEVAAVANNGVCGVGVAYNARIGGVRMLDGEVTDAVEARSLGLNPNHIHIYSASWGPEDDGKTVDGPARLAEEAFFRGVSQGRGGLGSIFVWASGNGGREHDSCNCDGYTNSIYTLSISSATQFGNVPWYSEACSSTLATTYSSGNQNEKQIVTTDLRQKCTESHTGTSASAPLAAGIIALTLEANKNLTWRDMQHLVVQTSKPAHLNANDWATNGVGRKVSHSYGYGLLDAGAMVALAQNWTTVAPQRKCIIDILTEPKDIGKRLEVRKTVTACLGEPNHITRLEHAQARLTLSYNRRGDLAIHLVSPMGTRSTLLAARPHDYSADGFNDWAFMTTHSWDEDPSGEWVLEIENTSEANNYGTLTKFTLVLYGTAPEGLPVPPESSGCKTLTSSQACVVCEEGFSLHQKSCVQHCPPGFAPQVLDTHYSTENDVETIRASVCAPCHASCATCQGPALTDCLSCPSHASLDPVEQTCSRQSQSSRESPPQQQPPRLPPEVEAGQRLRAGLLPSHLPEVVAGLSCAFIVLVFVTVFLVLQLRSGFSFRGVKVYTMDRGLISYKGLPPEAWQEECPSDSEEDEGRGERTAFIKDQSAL
Chain of ATP-dependent DNA helicase Q1 (Homo sapiens) (P46063 whole entry, looked up): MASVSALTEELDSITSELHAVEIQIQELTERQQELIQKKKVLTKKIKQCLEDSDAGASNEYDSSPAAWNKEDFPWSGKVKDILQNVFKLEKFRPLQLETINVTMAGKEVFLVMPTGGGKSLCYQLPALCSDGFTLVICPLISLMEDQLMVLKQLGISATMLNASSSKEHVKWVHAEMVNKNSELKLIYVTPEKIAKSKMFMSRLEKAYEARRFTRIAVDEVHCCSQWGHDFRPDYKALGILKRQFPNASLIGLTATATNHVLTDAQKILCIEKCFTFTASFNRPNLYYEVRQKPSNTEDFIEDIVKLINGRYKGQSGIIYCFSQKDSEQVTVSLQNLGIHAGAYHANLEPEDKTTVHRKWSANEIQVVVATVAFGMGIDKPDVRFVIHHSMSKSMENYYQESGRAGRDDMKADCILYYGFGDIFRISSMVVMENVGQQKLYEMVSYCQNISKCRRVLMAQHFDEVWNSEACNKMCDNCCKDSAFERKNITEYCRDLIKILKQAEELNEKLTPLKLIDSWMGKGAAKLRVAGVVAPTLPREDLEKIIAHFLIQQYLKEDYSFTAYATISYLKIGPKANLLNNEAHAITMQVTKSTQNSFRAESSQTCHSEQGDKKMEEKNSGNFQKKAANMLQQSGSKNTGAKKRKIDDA

On to `COC(=O)c1cc2c(cn1)[nH]c1ccccc12`, for which the compound was classed as inactive in test [1], in test [6], in test [11], in test [12] and in test [14]. Moreover, the Potency was 11.2 µM (active) in [2]; 12.6 µM (active) in test [5]; 24.1 µM (active) in the test with Furin (Homo sapiens); 24.1 µM (active) in test [17]; 24.1 µM (active) in test [18]; 23.8 µM (active) in test [19]. For the same compound, the Potency result in test [3], in [4], in test [7], in [8], in test [9] and in [10] was “inactive” throughout. The Potency result in test [15], in test [16], in [20], in test [21] and in [22] was “inactive” throughout. The activation in test [13] was 1.44%.
